Results published in PubChem BioAssay (NCATS).
“And” between values parts separate entries of the source, which are not always exact repeats. Identical values can stand only once. Records with an inconclusive call do not appear. The source made the active and inactive calls. Unless noted, calls come from the whole dose curve; as a rule, active = well fitted curve in the direction sought with a large enough effect; inconclusive = small, poorly fitted or top-dose-only effect, or another doubt; inactive = no such curve, though single readings can be large; an effect the other way counts as inactive or inconclusive.

Tests used:
[1] = Cell Viability - BJ (AID 421; calls by dose curve;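 note: potency is the fitted concentration of half-maximal effect; cells exposed to compound for 40 hours at 37 °C before readout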); settings: BJ fibroblast viability, qHTS
Outline: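 Luminescent ATP signal (CellTiter-Glo, 20 min at room temperature) served as the read-out of viable BJ cells after 40 hours of compound treatment. Responses were scaled between DMSO and 100 uM tamoxifen, and AC50 values were obtained by Hill modeling.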

[2] = Cell Viability - HepG2 (AID 433; calls by dose curve;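 note: potency is the fitted concentration of half-maximal effect; potency for ATP loss meaning cytotoxicity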); settings: qHTS
Outline: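 HepG2 cells, 1500 per well, treated 40 hr at 37 °C in complete medium; viability from intracellular ATP by CellTiter-Glo luminescence. Normalized to DMSO and 100 uM tamoxifen; AC50 from Hill fit of qHTS concentration-response.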

[3] = Cell Viability - MRC5 (AID 434; calls by dose curve;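 note: potency is the fitted concentration of half-maximal effect; potency reflects cytotoxicity seen as loss of intracellular ATP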); settings: MRC5 lung fibroblast viability, qHTS
Outline: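 MRC5 normal human lung fibroblasts, 1500 cells/well, exposed to compound for 40 hr at 37 C. Cellular ATP was read by CellTiter-Glo luminescence; data normalized to DMSO and 100 uM tamoxifen, with AC50 from Hill fits.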

[4] = Cell Viability - NIH 3T3 (AID 541); settings: NIH 3T3 cell viability, qHTS; activity change, negative = cytotoxicity: at 92.2 µM (top of the series);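 note: plate controls were DMSO alone for no effect and tamoxifen positive control for full effect; nearly all actives have a fitted effect of over 25% in size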
Outline: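 NIH 3T3 mouse embryo fibroblasts (1000 cells/well) were plated in complete medium and treated with compound for 40 hr at 37 °C. Viability was read as intracellular ATP by CellTiter-Glo luminescence; AC50 values came from Hill-equation fits of concentration-response data.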

[5] = Cell Viability - HUV-EC-C (AID 542); settings: HUV-EC-C endothelial cell viability, qHTS; series mostly up to 92.2 µM; note: % is set by controls: 0 for no effect and ±100 for the full control effect; nearly all actives have a fitted effect of over 35% in size
Outline: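 HUV-EC-C normal human vascular endothelial cells, 1000 cells/well, pre-incubated 5 hr at 37 °C, then exposed to compounds for 40 hr at 37 °C in complete medium. Viability measured as intracellular ATP by CellTiter-Glo luminescence; AC50 from Hill fits.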

[6] = Cell Viability - H-4-II-E (AID 543); settings: H-4-II-E rat hepatoma viability; series mostly up to 92.2 µM; note: % is set by controls: 0 for no effect and ±100 for the full control effect; nearly all actives have a fitted effect of over 35% in size
Outline: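 Rat hepatoma H-4-II-E cells (1500/well) were plated, incubated 5 hr at 37 °C, then exposed to compounds for 40 hr at 37 °C. Cellular ATP was read by CellTiter-Glo luminescence; AC50 came from Hill-equation fits of concentration-response data.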

[7] = Cell Viability - SH-SY5Y (AID 544); settings: SH-SY5Y neuroblastoma cell viability; viability change, negative = cytotoxic: at 92.2 µM (top of the series); note: nearly all actives have a fitted effect of over 55% in size
Outline: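 Human neuroblastoma SH-SY5Y cells (1500/well) in complete medium were exposed to compounds for 40 hr at 37 °C; intracellular ATP was then quantified by CellTiter-Glo luminescence after 20 min at room temperature. AC50 came from Hill-equation concentration-response fits.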

[8] = Cell Viability - Renal Proximal Tubule (AID 545); settings: renal proximal tubule cells viability; at 91.7 µM (top of the series), primary cells of rat origin unless noted; note: nearly all actives have a fitted effect of over 40% in size
Outline: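 Rat renal proximal tubule primary cells, 1000/well, exposed to compounds for 40 hr at 37 °C in complete medium; cellular ATP read by CellTiter-Glo luminescence. AC50 from concentration-response fitted with standard Hill equation.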

[9] = Cellular Toxicity (caspase-3) HepG2 (AID 654); settings: HepG2 caspase-3 activation, luminescence, 0% = DMSO only, 100% = tamoxifen; series mostly up to 92.2 µM;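 note: cells exposed to compound for 16 hours before reading; 0% = DMSO alone and 100% = caspase signal from 100 µM tamoxifen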
Outline: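 HepG2 cells (1500/well) in complete medium were treated with compounds for 16 hr at 37 °C. Caspase-3/7 activity was then read as luminescence from peptide-aminoluciferin cleavage. AC50 came from Hill fits, normalized to DMSO and 100 uM tamoxifen.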

[10] = Cellular Toxicity (caspase-3) Jurkat (AID 655); settings: Jurkat caspase-3 activation, luminescence, DMSO = 0%, tamoxifen = 100%; at 92.2 µM (top of the series);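 note: cells exposed to compound for 16 h at 37 °C before reading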
Outline: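 Jurkat cells (5000/well) in complete medium exposed 16 h at 37 C; caspase-3/7 activity read by Caspase-Glo luminescence after 20 min at room temperature. Normalized to DMSO and 100 uM tamoxifen; AC50 from Hill fits.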

[11] = Cellular Toxicity (caspase-3) HUV-EC-C (AID 656); settings: HUV-EC-C cells, caspase-3 activation (apoptosis), vehicle = 0, 100 µM tamoxifen = 100%; series mostly up to 92.2 µM
Outline: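 HUV-EC-C cells (1000/well) in complete medium, compound-treated 16 h at 37 °C; caspase-3/7 activity read by Caspase-Glo 3/7 luminescence. Normalized to DMSO (basal) and 100 uM tamoxifen (100%); AC50 from Hill-equation concentration-response fits.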

[12] = Cellular Toxicity (caspase-3) SHSY5Y (AID 657); settings: SH-SY5Y caspase-3 activation, DMSO zero, 10 µM staurosporine = 100%; series mostly up to 91.7 µM
Outline: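 SH-SY5Y human neuroblastoma cells, 1500/well, exposed to compound for 16 hours at 37 °C in complete medium. Caspase-3/7 activity read by Caspase-Glo luminescence after 1 hr at room temperature, normalized to DMSO and 10 uM staurosporine; AC50 from Hill fit.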

[13] = Cellular Toxicity (caspase-3) BJ (AID 658); settings: BJ fibroblasts, luminescence, normalized: DMSO 0%, staurosporine 100%; series mostly up to 91.7 µM
Outline: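 BJ human foreskin fibroblasts, 1000 cells/well, treated 16 hours at 37 °C in complete medium; caspase 3/7 activity by Caspase-Glo luminescence after 1 hr at room temperature. Normalized to DMSO and 10 uM staurosporine; AC50 from Hill fits.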

[14] = Cellular Toxicity (caspase-3) MRC-5 (AID 659); settings: MRC-5 cells, luminescence, normalized: DMSO 0%, 10 µM staurosporine 100%; series mostly up to 91.7 µM
Outline: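 MRC-5 human normal lung fibroblasts, 1500 cells/well, treated 16 h at 37 °C in complete medium. Caspase 3/7 measured by Caspase-Glo luminescence after 1 h at room temperature. Normalized to DMSO and 10 uM staurosporine; AC50 from Hill fit.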

[15] = Cellular Toxicity (caspase-3) SK-N-SH (AID 661); settings: SK-N-SH caspase-3 activation, qHTS, DMSO as zero, staurosporine as full; series mostly up to 91.7 µM
Outline: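 SK-N-SH human neuroblastoma cells (1500/well) were treated with compounds for 16 hr at 37 °C in complete medium; caspase 3/7 activity was read by Caspase-Glo luminescence. AC50 came from Hill fits of data normalized to DMSO and 10 uM staurosporine.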

[16] = Cellular Toxicity (caspase-3) H-4-II-E (AID 663); settings: H-4-II-E rat hepatoma, scaled: DMSO 0%, 100 µM tamoxifen 100%; series mostly up to 92.2 µM;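 note: cells exposed to compound for 16 hr before readout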
Outline: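 Rat hepatoma H-4-II-E cells (1500/well) plated 5 hr, then exposed to compound titrations for 16 hr at 37 °C. Caspase-Glo 3/7 luminescence read after 20 min at RT; data normalized to DMSO and 100 uM tamoxifen, AC50 from Hill fits.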

[17] = Cellular Toxicity (caspase-3) Hek293 (AID 664); settings: HEK293 caspase-3 activation, DMSO = 0%, 100 µM tamoxifen = 100%; series mostly up to 92.2 µM;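 note: cells exposed to compound for 16 h at 37 °C before readout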
Outline: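 HEK293 cells were exposed to compounds in complete medium for 16 hr at 37 °C, then caspase-3/7 activity was read by Caspase-Glo 3/7 luminescence after 20 min at room temperature. Data normalized to DMSO and 100 uM tamoxifen; AC50 from Hill fits.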

[18] = Cellular Toxicity (caspase-3) Renal Proximal Tubule (AID 667); settings: renal proximal tubule cells; at 91.7 µM (top of the series), primary cells freshly taken from rat, solvent-only wells 0%, staurosporine 100% unless noted;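 note: cells exposed to compound for 16 hours at 37 °C before detection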
Outline: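 Freshly isolated primary rat kidney proximal tubule cells, 1000/well, treated 16 hr at 37 °C, then Caspase-Glo 3/7 luminescence after 1 hr. Normalized to DMSO and 10 uM staurosporine; AC50 from Hill fit.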

[19] = qHTS Assay for Identification of Small Molecule Inducers of Hypoxia Response (AID 2120; active = well fitted curve in the direction sought with a large enough effect in the signal ratio, with a control signal flat, not every such curve was filed as active; the % refers to the signal ratio; note: 0% is about no effect); settings: hypoxia response reporter cells, beta-lactamase ratio readout; series mostly up to 104 µM
Outline: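 HRE-beta-lactamase reporter in CellSensor HRE-bla ME-180 cells, 2500 cells/well in Opti-MEM with 0.5% dialyzed FBS; compounds tested as titration series, 17 h at 37 degrees C. CCF4 substrate 2.5 h at room temperature; AC50 from 460/530 nm ratio.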

[20] = target: Peroxisome proliferator-activated receptor alpha (Homo sapiens) (UniProt Q07869); assay: qHTS assay for small molecule agonists of the peroxisome proliferator-activated receptor alpha (PPARalpha) signaling pathway (AID 651778); settings: PathHunter PPARalpha complementation, chemiluminescence, 6 h; hits give high values; note: % of control where 0% means no effect
Outline: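 Enzyme-fragment complementation assay in which ligand-bound PPARalpha translocates and forms an active enzyme that generates chemiluminescence. Cells were plated overnight, exposed to compound for 6 hr at 37 C, and then given detection reagent for 60 min at room temperature.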

Peroxisome proliferator-activated receptor alpha (Homo sapiens), sequence (Q07869 whole entry, looked up, the tested form may be a part): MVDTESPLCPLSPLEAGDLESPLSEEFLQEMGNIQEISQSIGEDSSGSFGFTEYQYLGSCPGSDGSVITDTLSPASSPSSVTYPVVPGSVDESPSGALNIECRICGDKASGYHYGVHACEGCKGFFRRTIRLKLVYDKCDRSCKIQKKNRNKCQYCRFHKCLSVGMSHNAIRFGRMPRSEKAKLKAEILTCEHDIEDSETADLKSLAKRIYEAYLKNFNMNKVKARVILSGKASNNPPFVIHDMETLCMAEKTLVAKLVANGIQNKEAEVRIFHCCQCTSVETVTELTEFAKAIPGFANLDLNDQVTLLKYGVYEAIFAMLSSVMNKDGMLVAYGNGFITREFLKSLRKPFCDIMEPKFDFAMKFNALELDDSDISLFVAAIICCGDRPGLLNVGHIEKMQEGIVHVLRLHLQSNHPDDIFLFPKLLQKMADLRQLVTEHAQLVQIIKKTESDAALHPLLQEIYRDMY

O=NN(CCO)CCO
inactive: Potency [1] > 92 µM | Potency [2] > 92 µM | Potency [3] > 92 µM | activity change, negative = cytotoxicity [4] -23.2% | Potency [5] | Potency [6] | Potency [7] | activity change, negative = cytotoxicity [8] -10.4% | outcome [9] | caspase-3 activation [10] -1.33% | outcome [11] | outcome [12] | outcome [13] | outcome [14] | outcome [15] | outcome [16] | outcome [17] | caspase-3 activation [18] 4.45% | outcome [19] | max response [20] -4.3%

CC(C)(C)OO
inactive: Potency [1] > 92 µM | Potency [2] > 92 µM | Potency [3] > 92 µM | activity change, negative = cytotoxicity [4] -4.73% and 1.03% | Potency [5] | Potency [6] | Potency [7] | activity change, negative = cytotoxicity [8] -2.92% and -10.1% | outcome [9] | caspase-3 activation [10] 16.6% and 4.19% | outcome [11] | outcome [12] | outcome [13] | outcome [14] | outcome [15] | outcome [16] | outcome [17] | caspase-3 activation [18] 12.8% and -1.63% | outcome [19] | max response [20] -2.75% and -4.99%

ClC(Cl)=C(Cl)C(Cl)=C(Cl)Cl
inactive: Potency [1] > 92 µM | Potency [2] > 92 µM | Potency [3] > 92 µM | activity change, negative = cytotoxicity [4] -27.5% | Potency [5] | Potency [6] | Potency [7] | activity change, negative = cytotoxicity [8] -4.45% | outcome [9] | caspase-3 activation [10] -0.64% | outcome [11] | outcome [12] | outcome [13] | outcome [14] | outcome [15] | outcome [16] | outcome [17] | caspase-3 activation [18] 5.5% | outcome [19] | max response [20] -0.178% and -1.05%

COc1ccc(N)cc1
inactive: Potency [1] > 92 µM | Potency [2] > 92 µM | Potency [3] > 92 µM | activity change, negative = cytotoxicity [4] -5.61% | Potency [5] | Potency [6] | Potency [7] | activity change, negative = cytotoxicity [8] 0.402% and -5.11% | outcome [9] | caspase-3 activation [10] 2.07% and 0.631% | outcome [11] | outcome [12] | outcome [13] | outcome [14] | outcome [15] | outcome [16] | outcome [17] | caspase-3 activation [18] 4.4% and -11% | outcome [19] | max response [20] -0.77% and -1.08%

CCCCOCCOP(=O)(OCCOCCCC)OCCOCCCC
inactive: Potency [1] > 92 µM | Potency [2] > 92 µM | Potency [3] > 92 µM | activity change, negative = cytotoxicity [4] -4.02% | Potency [5] | Potency [6] | Potency [7] | activity change, negative = cytotoxicity [8] 5.24% [at 91.7 µM] | outcome [9] | caspase-3 activation [10] 1.12% | outcome [11] | outcome [12] | outcome [13] | outcome [14] | outcome [15] | outcome [16] | outcome [17] | caspase-3 activation [18] -4.16% [at 91.7 µM] | outcome [19] | max response [20] 5.47% and -1.69%

C=CC(=C)C
inactive: Potency [1] > 92 µM | Potency [2] > 92 µM | Potency [3] > 92 µM | activity change, negative = cytotoxicity [4] -9.16% | Potency [5] | Potency [6] | Potency [7] | activity change, negative = cytotoxicity [8] 5.45% | outcome [9] | caspase-3 activation [10] 0.843% | outcome [11] | outcome [12] | outcome [13] | outcome [14] | outcome [15] | outcome [16] | outcome [17] | caspase-3 activation [18] -6.39% | outcome [19] | max response [20] 4.78%

CCC[CH2][Sn]([Cl])([Cl])[Cl]
inactive: Potency [1] > 92 µM | Potency [2] > 92 µM | Potency [3] > 92 µM | activity change, negative = cytotoxicity [4] -25.6% | Potency [5] | Potency [6] | Potency [7] | activity change, negative = cytotoxicity [8] -9.62% | outcome [9] | caspase-3 activation [10] 1.34% | outcome [11] | outcome [12] | outcome [13] | outcome [14] | outcome [15] | outcome [16] | outcome [17] | caspase-3 activation [18] 6.84% | outcome [19] | max response [20] 0.179% and -1.51%

CC(Cl)Cl
inactive: Potency [1] > 92 µM | Potency [2] > 92 µM | Potency [3] > 92 µM | activity change, negative = cytotoxicity [4] -15.4% | Potency [5] | Potency [6] | Potency [7] | activity change, negative = cytotoxicity [8] -11.4% | outcome [9] | caspase-3 activation [10] 1.86% | outcome [11] | outcome [12] | outcome [13] | outcome [14] | outcome [15] | outcome [16] | outcome [17] | caspase-3 activation [18] -1.5% | outcome [19] | max response [20] 4.62%

O=[N+]([O-])c1cccc2ccccc12
inactive: Potency [1] > 92 µM | Potency [2] > 92 µM | Potency [3] > 92 µM | activity change, negative = cytotoxicity [4] 3.57% | Potency [5] | Potency [6] | Potency [7] | activity change, negative = cytotoxicity [8] -0.153% | outcome [9] | caspase-3 activation [10] -1.75% | outcome [11] | outcome [12] | outcome [13] | outcome [14] | outcome [15] | outcome [16] | outcome [17] | caspase-3 activation [18] -1.57% | outcome [19] | max response [20] -0.448% and 0.96%
